# Screen size: about 69,000 compounds; about 950 (1.4%) showed an effect of 50% or more. Only a selection was taken, and strong results are over-represented in it overall.
# Test system: Mycobacterium tuberculosis
# Assay: Cornell M. t heat shock assay; also: in the data most compounds retested in dose-response had high values
# Format: functional, organism-based
# Design: dose or concentration left out as unconfirmed
row,SMILES,Percent Effect [%]
1,Cl.Cl.NCC1[C@H]2CN(Cc3ccccc3F)C[C@@H]12 (stereo partly drawn),-12.63
2,O=C(O)C(F)(F)F.O=C(O)C(F)(F)F.O=C1COC2(CCN(Cc3cccnc3)CC2)CN1,-2.798
3,CN(C)CC(=O)N1CCC2(CCc3cc(-c4cccnc4)ccc32)CC1.O=C(O)C(F)(F)F.O=C(O)C(F)(F)F,53.15
4,O=C(Cc1ccncc1)N1CCC2(CC1)CC(c1ccccc1)CO2.O=C(O)C(F)(F)F (stereo not drawn),53.05
5,O=C(NC1CC1)[C@@H]1C[C@@H]2CCN(Cc3ccoc3)C[C@@H]2O1.O=C(O)C(F)(F)F,49.9
6,Cc1nc(COC[C@@H]2CC[C@H]3[C@H](CCN3c3ccccn3)O2)cs1.O=C(O)C(F)(F)F,-8.365
7,COCCN1CCc2c(cnc(-c3ccoc3)c2C(=O)O)C1.O=C(O)C(F)(F)F,-43.35
8,COCCN1C(=O)[C@H]2CC[C@@H]1CN(Cc1nnc(-c3ccccc3)o1)C2,0.9802
9,O=C(NCc1cccnc1)N[C@H]1CC[C@@]2(CCC(=O)N2CC2CC2)CC1.O=C(O)C(F)(F)F,35.19
10,CCCn1c(NCCc2ccccc2)nc2c(C)nn(C)c2c1=O,22.06
11,Cl.Cn1nc(C2CCN(C(=O)CN3CCCCC3)CC2)c2cccnc21,-23.31
12,O=C(O)C(F)(F)F.O=C([C@@H]1C[C@@H]2CCN(Cc3ccoc3)C[C@H]2O1)N1CCCC1,5.199
13,c1ccc(-c2nc(CN3CCOC(Cn4cccn4)C3)no2)cc1 (stereo not drawn),2.98
14,CC(C)NC(=O)N1CC[C@H]2[C@H]1CCN2c1ncccn1.O=C(O)C(F)(F)F,-6.623
15,O=C(O)C(F)(F)F.O=C(c1ccsc1)N1CCO[C@@H]2CN(Cc3nccs3)C[C@@H]2C1,10.37
16,Cc1cnccc1-c1cnn(CCNC(=O)C(C)(C)C)c1C1CC1.Cl,-19.45
17,Cc1ccc2c(n1)N(CCn1cccn1)CCN(C1CCOCC1)C2.O=C(O)C(F)(F)F.O=C(O)C(F)(F)F,-10.35
18,CN(CCC(O)c1ccccc1)Cc1ccccc1C#N (stereo not drawn),79.67
19,COc1ccc(CCC2CCCCN2)cc1.Cl (stereo not drawn),-16.14
20,c1sc(C2CCCCC2)nc1CN1CCn2c(nnc2C2CC2)C1,7.076
21,O=C(CSCC1CC1)N1CCCC(c2nccn2Cc2ccncc2)C1 (stereo not drawn),27.98
22,CCN1CC2(CCOCC2)c2cc(NS(=O)(=O)CC)ccc21.O=C(O)C(F)(F)F,51.54

row,SMILES,Percent Effect [%]
1,O=C(O)C(F)(F)F.O=C(c1cscn1)N1CC[C@@H]2[C@@H]1CCN2CC1CCOCC1,39.35
2,O=C(NCC1CC1)[C@H]1C[C@@H]2CCN(Cc3ccc4c(c3)OCO4)C[C@@H]2O1.O=C(O)C(F)(F)F,-28.42
3,CCC(C)(N)c1nc(C(C)C)cc(=O)[nH]1.Cl (stereo not drawn),7.893
4,Cc1cc(CN2CCC(CNC(=O)c3cnc(C)nc3C)C2)[nH]n1 (stereo not drawn),-10.7
5,CCCC(=O)NC1CCc2c(ccc(=O)n2Cc2csc(C)n2)C1.O=C(O)C(F)(F)F (stereo not drawn),46.41
6,CN(Cc1n[nH]c2c1CCCC2)c1nc(C2CC2)nc2c1CCNCC2,1.399
7,Cc1ccc(CNCc2cccc3cccnc23)c(OC2CCOC2)c1 (stereo not drawn),87.35
8,Cn1cc(CN2C[C@H]3CCC[C@@]3(COc3ccccn3)C2)cn1.O=C(O)C(F)(F)F.O=C(O)C(F)(F)F,-2.585
9,Cc1ccc(CN(CCCn2ccnc2)Cc2c[nH]nc2C(C)(C)C)s1.O=C(O)CC(O)(CC(=O)O)C(=O)O,9.157
10,COCCCNC(=O)CN(C)C(=O)c1cc(Cl)ccc1O,100.8
11,CCOCC1c2c(ncn2C)CCN1C(=O)c1ccoc1 (stereo not drawn),35.15
12,O=C(CCc1nnc(-c2ccccc2)o1)N1CCCC1c1ccc[nH]1 (stereo not drawn),-1.66
13,O=C(CN1CCCS1(=O)=O)Nc1ccc(OC(F)F)cc1,-14.39
14,O=C(O)C(F)(F)F.O=C(O)C(F)(F)F.O=C(O)C(F)(F)F.c1cncc(COCc2cncc3c2CCN(Cc2ccoc2)C3)c1,2.729
15,O=C(CC1CC1)N1C[C@@H]2CCN(c3cnccn3)C[C@@H]2C1.O=C(O)C(F)(F)F,-16.38
16,CN(Cc1cncnc1)[C@@H]1CN(C(=O)C2CC2)[C@@H]2CCCO[C@H]12.O=C(O)C(F)(F)F,8.478
17,CC(C)CCN1C[C@H]2C[C@H](C(=O)Nc3ccccc3)[C@@H](C1)O2.O=C(O)C(F)(F)F,-19.48
18,CCc1nc(CN2CCCN(C(=O)c3cnc[nH]3)CC2)cs1,30.64
19,O=C(c1cc(COc2ccc3c(c2)OCO3)[nH]n1)N1CCCC1,27.84
20,Cc1cnc(N2Cc3nccn3CC(Cn3ncccc3=O)C2)nc1.O=C(O)C(F)(F)F (stereo not drawn),-35.14
21,Oc1cccc(-c2cc(C3CCN(Cc4cncnc4)C3)ccn2)c1 (stereo not drawn),20.76
22,CC(C)NC(=O)CNC(=O)c1csc(Cc2ccccc2F)n1,-1.27

row,SMILES,Percent Effect [%]
1,Cn1cccc1C(=O)NC[C@]12COC[C@H]1CN(Cc1nccs1)C2.O=C(O)C(F)(F)F,-42.54
2,CCCC(NC(=O)c1ccccn1)c1nnc2ccccn12 (stereo not drawn),-4.17
3,CCc1nnc(CN(C)c2nc(C3CCCC3)nc3c2cnn3C)o1,-3.006
4,Cc1cc2nc(C(C)C)cc(NC(C)c3nncn3C)n2n1 (stereo not drawn),6.767
5,CC(C)CN1CCC2(CCCNC2)C1=O.Cl (stereo not drawn),-13.24
6,O=S(=O)(CCN1CCOC(Cn2cccn2)C1)c1ccccc1 (stereo not drawn),6.109
7,O=C(COc1ccccc1)N1C[C@@H]2COC[C@]2(COc2cccnc2)C1.O=C(O)C(F)(F)F,12.4
8,Cl.O=C(NC1CCCC1)c1cc(C2CCCNC2)n[nH]1 (stereo not drawn),2.974
9,c1cncc(-c2ccc3c(c2)C2(CCNCC2)CC3)c1,-40.79
10,CS(=O)(=O)N1CC[C@H]2OCC[C@@]2(C(=O)NCCc2ccccn2)C1.O=C(O)C(F)(F)F,-5.552
11,Cc1nc(-c2ccnc(N3CCNCC3)n2)no1.Cl.Cl,10.1
12,CCN1CC(O)CN(C(=O)c2cccc(C(F)(F)F)c2)CC1=O (stereo not drawn),31.6
13,CC(C)c1noc(CS(=O)(=O)CC(=O)NCc2cccs2)n1,58.74
14,CN(Cc1ccccc1OC(F)(F)F)C(=O)C1CCCN(C(N)=O)C1 (stereo not drawn),92.25
15,Cl.c1cnc(Nc2cncc(C3CCCN3)n2)cn1 (stereo not drawn),54.88
16,CCn1cc(NC(=O)c2cccc(CN3C[C@@H](C)O[C@@H](C)C3)c2)nn1,87.48
17,CC(C)(C)c1cnc(CNCC2CCCN2c2cccnn2)o1 (stereo not drawn),-26.2
18,COc1ccc(CC(=O)N2CCN(c3nccn3C)CC2)cc1.Cl,6.481
19,Cc1ccc2c(c1)OCCCC2NC1CCN(C)CC1 (stereo not drawn),11.02
20,CCS(=O)(=O)N1CCN(CCOC)c2ncccc2C1,7.581
21,CNCC(=O)N1CCCC1c1n[nH]cc1-c1ccccc1F.Cl (stereo not drawn),-23.25
22,O=C1NCC2(CCCN(C(=O)Cn3nc4ccccc4n3)CC2)O1 (stereo not drawn),102.6

row,SMILES,Percent Effect [%]
1,COc1cc(C(=O)Nc2nc(C)no2)ccc1OC(F)F,79.09
2,CN(C(=O)NCc1nccn1Cc1ccccc1)C1CC1,-34.67
3,COc1ccccc1[C@@H]1CN(Cc2cc(C(C)(C)C)[nH]n2)C[C@H]1C(=O)O,79.87
4,Cn1ccnc1C(NCc1ccc(Br)cc1)c1ccccc1 (stereo not drawn),112.1
5,OC1CCN(C2CCN(c3ccc(Cn4ccnc4)cn3)CC2)CC1,13.23
6,O=C1CN(Cc2nnc(-c3ccccc3Br)o2)CCN1,14.67
7,CCNc1ccnc(N2Cc3cnc(CC(C)C)nc3C2)n1,35.37
8,COCCN1CCOCC2(CCCN(Cc3cccc(F)c3)C2)C1.O=C(O)C(F)(F)F.O=C(O)C(F)(F)F (stereo not drawn),-14.36
9,COc1cc(C(=O)Nc2nc(C)no2)ccc1C,106.9
10,Cc1nc2c(c(C)c1CC(=O)NCc1cccs1)c(=O)[nH]n2C,11.25
11,CC(C)CN1Cc2nc(N3CCCC3)ncc2C1=O,-13.83
12,CC(C)N1CCN(C(=O)c2csc3nc(-c4ccc(Cl)cc4)cn23)CC1,2.331
13,CCC1(O)CCCN(c2nc(-c3ccccn3)nc3c2c(C)nn3C)C1 (stereo not drawn),100.9
14,CCn1c(NCc2ccccn2)nc2c(C)nn(C)c2c1=O,-10.12
15,Cc1cccc(CN2CCCC2c2cncc(Nc3nncs3)n2)c1 (stereo not drawn),96.91
16,O=C(C1CCCO1)N1CCc2ncnc(NC3CCC3)c2CC1.O=C(O)C(F)(F)F (stereo not drawn),-8.605
17,Cc1ccc(CN2C[C@@H]3COC[C@H](NS(C)(=O)=O)[C@@H]3C2)s1.O=C(O)C(F)(F)F,-17.68
18,O=C1NCCCCC1NC(=O)N1CCCc2cc(F)ccc21 (stereo not drawn),-1.562
19,CCC(=O)N1CCC2(CC1)COCCN2Cc1ccc(F)cc1.O=C(O)C(F)(F)F,-30.34
20,CN(Cc1cccnc1)C1CC2(CCN(c3ccccn3)CC2)C1.O=C(O)C(F)(F)F.O=C(O)C(F)(F)F.O=C(O)C(F)(F)F,-2.81
21,O=C(O)C(F)(F)F.O=C(c1ncccn1)N1CCC[C@]2(C[C@@H](Oc3ncccc3F)CO2)C1,-26.7
22,COc1ccc(CNC(Cc2cccs2)c2nc(C)c(C)s2)cc1OC.Cl (stereo not drawn),-4.28

# — ChEMBL document CHEMBL3988442, “University of Dundee, Small-Polar-MMV Screening Library” (2021)
